# Results from PubChem BioAssay AID651813 (National Center for Advancing Translational Sciences (NCATS), 2012).
# Hit rate of the full screen: of about 2,100 compounds, about 1,100 (52%) were called active. Not shown: some 27% with an inconclusive outcome. So high a share suggests a set chosen from earlier hits. This is one part of the list. Unmarked numbers belong to inactive results. Calls come from the whole dose curve; as a rule, active = well fitted inhibition curve with a large enough effect; inconclusive = small, poorly fitted or top-dose-only effect; inactive = no such curve, though single readings can be large or run the other way.
# Target: DNA dC->dU-editing enzyme APOBEC-3G (Homo sapiens) (UniProt Q9HC16)
# Sequence (Q9HC16 whole entry, looked up): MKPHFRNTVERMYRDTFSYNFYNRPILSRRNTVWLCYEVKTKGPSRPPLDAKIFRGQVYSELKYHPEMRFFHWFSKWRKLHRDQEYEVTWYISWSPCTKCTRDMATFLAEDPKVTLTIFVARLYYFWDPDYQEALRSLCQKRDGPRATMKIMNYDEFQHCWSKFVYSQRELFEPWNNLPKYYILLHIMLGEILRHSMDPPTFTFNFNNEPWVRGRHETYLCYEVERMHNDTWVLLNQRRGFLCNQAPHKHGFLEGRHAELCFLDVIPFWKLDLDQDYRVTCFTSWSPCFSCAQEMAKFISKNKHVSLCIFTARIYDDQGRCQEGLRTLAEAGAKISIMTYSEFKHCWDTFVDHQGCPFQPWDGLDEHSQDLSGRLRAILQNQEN
# Assay: qHTS for inhibitors of Vif-A3G interactions: Cherry picks counterscreen;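 note: hits raise yellow fluorescence by blocking Vif-driven A3G-eYFP degradation; nearly all actives have a fitted effect of over 70% in size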;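 for max response: max response given as percent of control signal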
# Details: HeLa A3G-eYFP + Vif (tagged APOBEC3G with the HIV-1 protein that degrades it), eYFP fluorescence, 24 h
# In short: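 HeLa cells stably expressing A3G-eYFP and Vif were treated for 24 h at 37 deg C with compounds at several concentrations; yellow fluorescence (Ex 488 nm, Em 500-530 nm) read by Acumen Explorer, MG132 as positive control.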
# Potency is the fitted concentration of half-maximal effect.
SMILES,max response,Potency
O=C1N/C(=N\N=C\c2ccco2)SC1Cc1ccccc1[N+](=O)[O-] (stereo not given),-1.06%,
c1ccc(Nc2nc(-c3ccccn3)cs2)cc1,16.2%,
CSc1nc(Sc2ccccc2Cl)c2ccccc2n1,-6.36%,
O=C1OCC2=C1C(c1ccc3c(c1)OCO3)c1cc3c(cc1O2)OCO3 (stereo not given),,2.23 µM (active)
Cc1cccc(OCCOc2ccccc2C=C(C#N)C#N)c1,,22.3 µM (active)
COc1cc(/C=C2\C(=N)N3N=C(S(C)(=O)=O)SC3=NC2=O)ccc1OC(=O)c1ccco1,53.1%,
Cc1ccc(-n2nc3c(N4CCCC(C(=O)NCc5ccccc5C)C4)nnc(C)c3c2C)cc1 (stereo not given),-1.78%,
Cc1ccc(NC(=O)c2ccc(NCc3ccco3)c([N+](=O)[O-])c2)cc1Cl,,14.6 µM (active)
O=[N+]([O-])c1ccc(/C=N/Nc2ccc3ccccc3c2)o1,,4.98 µM (active)
N#Cc1cccn1-c1nccc(-c2cccs2)n1,,8.86 µM (active)
CCOC(=O)c1c(-c2ccc(C)cc2)csc1NC(=O)/C(C#N)=C/c1ccc(O)c(OC)c1,57.5%,
CCCC(=O)Nc1nc2ccc(NC(=O)c3ccccc3F)cc2s1,,15.8 µM (active)
CCN(CC(=O)NCc1ccc(F)cc1)C(=O)/C=C/c1ccc(OC)c(S(=O)(=O)NC(C)C)c1,,3.53 µM (active)
CN1CCN(c2nc3ccccc3nc2NS(=O)(=O)c2ccc(Br)cc2)CC1,-6.45%,
Cc1nc2c3cc(F)ccc3n(Cc3ccccc3)c2s1,,7.04 µM (active)
COc1cc(C(=O)c2ccc3c(c2)OCO3)cc(OC)c1OC,,5.59 µM (active)
NC(=O)CSc1nc2c(sc3ccccc32)c(=O)n1CCCC(=O)NCC1CCCO1 (stereo not given),-5.1%,
COc1ccc(C(=O)c2sc3nc(-c4ccc(C)cc4)cc(C(F)(F)F)c3c2N)cc1,,0.731 µM (active)
COc1ccc(C(=O)C(C)[n+]2ccc(C)c3ccccc32)cc1[N+](=O)[O-] (stereo not given),3.16%,
O=C1NC(=Nc2ccc(O)cc2)S/C1=C/c1ccco1,,8.86 µM (active)
COc1ccc(Cl)cc1NC(=O)CN(C)CC(=O)Nc1ccccc1N1CCOCC1,,1.58 µM (active)
C=CCOC(=O)C1=C(C)Nc2nnnn2C1c1cccs1 (stereo not given),-7.35%,
CC(C)CN(CC(C)C)S(=O)(=O)c1ccc(C(=O)Nc2sc3c(c2C(N)=O)CCN(C(C)C)C3)cc1,,18.4 µM (active)
Cc1cc(NC(=O)/C(C#N)=C\c2ccc(-c3ccc(SC(F)F)cc3)o2)n(-c2ccccc2)n1,,2.59 µM (active)
COc1cc2cc(-c3ccc(OC)c(OC)c3C)nc(N)c2cc1OC,,2.8 µM (active)
COCCNC(=S)N/N=C(\C)c1ccccc1O,6.88%,
Cn1c(N)c(-c2ccccc2)c2ccc([N+](=O)[O-])cc2c1=O,,5.59 µM (active)
O=C1c2ccccc2C(=O)c2cc(N3CCCCC3)ccc21,,6.27 µM (active)
COc1ccc(OC)c(S(=O)(=O)N/N=C\c2cn(CC(N)=O)c3ccccc23)c1,,15.8 µM (active)
CCOC(=O)CCSc1nc(C)cc(C(F)(F)F)c1C#N,,12.5 µM (active)
